Experimental findings from the supplement of paper PMC11219838 are described below.

Common to all, as to details: 60 µM; 5 days; temperature: 20 °C
For one assay, the system named is Meloidogyne hapla J2. Description: proportion of mobile M. hapla J2 relative to DMSO control (fraction of DMSO control); higher = more viable, less nematicidal, active = 0.7 or less. Summed up:
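Two biological replicates were run and averaged, each on 96-well plates in which about 25 M. hapla J2 sat in distilled water per well. Compound was pinned in to give 60 µM final and 0.6% v/v DMSO, and the sealed plates were shaken at 200 rpm and 20 °C for 5 days before 2 µL 1 M NaOH was added. Mobility was scored microscopically and divided by the mean from the plate's DMSO-only wells, of which there were eight.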

Assay [1] relates to Caenorhabditis elegans dauer (daf-2(e1370)). Description: proportion of mobile C. elegans dauer larvae relative to DMSO control (fraction of DMSO control); higher = more viable, less nematicidal, active = 0.63 or less; extreme values may be limits of the assay. The gist of the method: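 Synchronized C. elegans daf-2(e1370) larvae were held at 25 °C for 48 h on MYOB plates with E. coli OP50 to form dauers, and about 20 dauers were added per 96-well well in liquid NGM. Compound was pinned to 60 µM final (0.6% v/v DMSO), and sealed plates were shaken at 200 rpm for 5 days at 20 °C. The proportion of mobile worms was scored under a dissection microscope relative to DMSO controls and averaged over two biological replicates.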

In another assay the test system is Ditylenchus dipsaci. The assay is described as follows: proportion of mobile D. dipsaci (mixed stage) relative to DMSO control (fraction of DMSO control); higher = more viable, less nematicidal, active = 0.86 or less; extreme values may be limits of the assay. The gist of the method: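 The worms, D. dipsaci raised on pea plants in Gamborg B-5 agar, were recovered through a filter funnel into water. Each well of a 96-well plate then held about 20 of them in distilled water plus pinned compound at 60 µM final (0.6% v/v DMSO), and the sealed plates were shaken at 200 rpm at 20 °C for 5 days. Following addition of 2 µL 1 M NaOH, mobile worms were counted by microscopy, and mobility was expressed against DMSO controls as the average of two biological replicates.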

Unmarked numbers belong to inactive results.

With `Clc1ccccc1CSc1nnc(-c2ccncc2)o1`, the “proportion of mobile M. hapla J2” value in the assay on Meloidogyne hapla J2 is 0.974. For the same compound, in assay [1], the “proportion of mobile C. elegans dauer larvae” value was 1. In the assay on Ditylenchus dipsaci, the “proportion of mobile D. dipsaci” value is 1.

Regarding `Cc1ccc(-c2noc(C3CCCCC3)n2)cc1`, in the assay on Meloidogyne hapla J2, the “proportion of mobile M. hapla J2” value is 1.05. Also, the “proportion of mobile C. elegans dauer larvae” value in assay [1] was 1. The “proportion of mobile D. dipsaci” value in the assay on Ditylenchus dipsaci was 1.

Regarding `CCCc1ccc(-c2nc(-c3cccnc3)no2)cc1`, the “proportion of mobile M. hapla J2” value in the assay with Meloidogyne hapla J2 is 1.08. Also, in assay [1], the “proportion of mobile C. elegans dauer larvae” value was 0.926. For the same compound, in the assay on Ditylenchus dipsaci, the “proportion of mobile D. dipsaci” value is 0.562 (active).

Turning to `Fc1ccc(-c2noc(COc3ccccc3)n2)cc1`, the “proportion of mobile M. hapla J2” value with Meloidogyne hapla J2 was 1.07. In assay [1], the “proportion of mobile C. elegans dauer larvae” value is 0.5 (active). The “proportion of mobile D. dipsaci” value with Ditylenchus dipsaci is 1.

Regarding `COc1ccc(Cl)cc1-c1nc(-c2ccc3c(c2)OCO3)no1`, in the assay with Meloidogyne hapla J2, the “proportion of mobile M. hapla J2” value was 0.957. In addition, in assay [1], the “proportion of mobile C. elegans dauer larvae” value was 1. For the same compound, in the assay with Ditylenchus dipsaci, the “proportion of mobile D. dipsaci” value was 1.

For the compound `CCC(=O)Nc1ccccc1-c1nc(-c2ccncc2)no1`, the “proportion of mobile M. hapla J2” value in the assay with Meloidogyne hapla J2 was 0.938. In assay [1], the “proportion of mobile C. elegans dauer larvae” value is 1. For the same compound, the “proportion of mobile D. dipsaci” value with Ditylenchus dipsaci was 1.

`Cc1ccc(CSc2nnc(-c3ccco3)o2)cc1`: the “proportion of mobile M. hapla J2” value in the assay with Meloidogyne hapla J2 is 0.628 (active). Moreover, in assay [1], the “proportion of mobile C. elegans dauer larvae” value is 0.167 (active). The “proportion of mobile D. dipsaci” value in the assay with Ditylenchus dipsaci was 1.

With `COc1ccc(CC(=O)Nc2ccc(-c3noc(-c4ccccc4Br)n3)cc2)cc1`, the “proportion of mobile M. hapla J2” value in the assay on Meloidogyne hapla J2 was 1.08. In assay [1], the “proportion of mobile C. elegans dauer larvae” value is 1. For the same compound, the “proportion of mobile D. dipsaci” value in the assay with Ditylenchus dipsaci was 1.

For `O=C(CSc1nnc(-c2ccc(Cl)cc2Cl)o1)c1ccc2c(c1)OCCO2`, in the assay on Meloidogyne hapla J2, the “proportion of mobile M. hapla J2” value was 0.719. The “proportion of mobile C. elegans dauer larvae” value in assay [1] was 1. Further, the “proportion of mobile D. dipsaci” value in the assay on Ditylenchus dipsaci is 1.

Consider `Clc1ccc(OCc2nc(-c3cccnc3)no2)c(Cl)c1`, for which the “proportion of mobile M. hapla J2” value in the assay with Meloidogyne hapla J2 was 0.998. Also, the “proportion of mobile C. elegans dauer larvae” value in assay [1] is 1. The “proportion of mobile D. dipsaci” value in the assay with Ditylenchus dipsaci was 1.

For the compound `Cc1cc(OCc2nc(-c3ccncc3)no2)c(C)cc1Br`, the “proportion of mobile M. hapla J2” value in the assay on Meloidogyne hapla J2 is 0.866. Moreover, the “proportion of mobile C. elegans dauer larvae” value in assay [1] is 1. For the same compound, the “proportion of mobile D. dipsaci” value with Ditylenchus dipsaci was 1.

As to `CN(C)c1ccc(-c2nnc(SCc3ccccc3)o2)cc1`, the “proportion of mobile M. hapla J2” value in the assay on Meloidogyne hapla J2 was 0.991. Besides, the “proportion of mobile C. elegans dauer larvae” value in assay [1] is 1. In the assay on Ditylenchus dipsaci, the “proportion of mobile D. dipsaci” value is 1.

In the case of `Cc1cccc(-c2noc(-c3ccc(Br)cc3)n2)c1`, the “proportion of mobile M. hapla J2” value in the assay with Meloidogyne hapla J2 was 1.04. Besides, the “proportion of mobile C. elegans dauer larvae” value in assay [1] is 1. Also, the “proportion of mobile D. dipsaci” value with Ditylenchus dipsaci was 1.

As to `CC(=O)Nc1c(C)ccc(CNC(=O)CSc2nnc(-c3ccc(C(C)(C)C)cc3)o2)c1C`, in the assay with Meloidogyne hapla J2, the “proportion of mobile M. hapla J2” value was 0.88. Moreover, in assay [1], the “proportion of mobile C. elegans dauer larvae” value was 1. In addition, the “proportion of mobile D. dipsaci” value in the assay on Ditylenchus dipsaci was 1.

Consider `Clc1cccc(-c2nc(-c3ccc4c(c3)OCO4)no2)c1`, for which the “proportion of mobile M. hapla J2” value in the assay with Meloidogyne hapla J2 was 0.943. In addition, the “proportion of mobile C. elegans dauer larvae” value in assay [1] is 1. The “proportion of mobile D. dipsaci” value with Ditylenchus dipsaci is 1.

`Fc1ccc(OCc2nc(-c3ccccc3)no2)cc1`: the “proportion of mobile M. hapla J2” value in the assay with Meloidogyne hapla J2 is 1.02. In addition, in assay [1], the “proportion of mobile C. elegans dauer larvae” value is 1. The “proportion of mobile D. dipsaci” value in the assay with Ditylenchus dipsaci is 1.

Turning to `Cc1cc(Br)ccc1OCc1nc(-c2ccccn2)no1`, the “proportion of mobile M. hapla J2” value with Meloidogyne hapla J2 was 0.973. In addition, the “proportion of mobile C. elegans dauer larvae” value in assay [1] was 1. For the same compound, the “proportion of mobile D. dipsaci” value with Ditylenchus dipsaci was 1.

`O=C(Nc1cccnc1)c1ccccc1-c1nc(-c2ccc(Cl)cc2)no1`: in the assay with Meloidogyne hapla J2, the “proportion of mobile M. hapla J2” value is 0.934. Also, the “proportion of mobile C. elegans dauer larvae” value in assay [1] was 1. Besides, the “proportion of mobile D. dipsaci” value in the assay on Ditylenchus dipsaci is 1.

With `Cc1ccc(NC(=O)CSc2nnc(-c3ccncc3)o2)cc1Cl`, in the assay with Meloidogyne hapla J2, the “proportion of mobile M. hapla J2” value was 0.939. Further, the “proportion of mobile C. elegans dauer larvae” value in assay [1] is 1. Moreover, in the assay on Ditylenchus dipsaci, the “proportion of mobile D. dipsaci” value is 1.

Take `CC(C)C(=O)Nc1ccccc1-c1nc(-c2ccccn2)no1`: the “proportion of mobile M. hapla J2” value in the assay with Meloidogyne hapla J2 is 0.995. For the same compound, the “proportion of mobile C. elegans dauer larvae” value in assay [1] was 1. In the assay on Ditylenchus dipsaci, the “proportion of mobile D. dipsaci” value was 1.

In the case of `Cn1cc(C(=O)CSc2nnc(-c3ccccc3)o2)c2ccccc21`, the “proportion of mobile M. hapla J2” value with Meloidogyne hapla J2 is 1.01. For the same compound, in assay [1], the “proportion of mobile C. elegans dauer larvae” value was 1. In addition, the “proportion of mobile D. dipsaci” value in the assay with Ditylenchus dipsaci is 1.

For the compound `Cc1cccc(-c2noc(COc3ccc(Cl)cc3)n2)c1`, the “proportion of mobile M. hapla J2” value in the assay on Meloidogyne hapla J2 is 1.04. The “proportion of mobile C. elegans dauer larvae” value in assay [1] was 1. Besides, the “proportion of mobile D. dipsaci” value with Ditylenchus dipsaci was 1.

Turning to `Clc1ccc(SCc2nc(-c3cccnc3)no2)cc1`, in the assay on Meloidogyne hapla J2, the “proportion of mobile M. hapla J2” value was 0.938. In assay [1], the “proportion of mobile C. elegans dauer larvae” value was 0.156 (active). Besides, in the assay on Ditylenchus dipsaci, the “proportion of mobile D. dipsaci” value is 1.

For `CN(C)C(=O)c1ccccc1-c1nc(-c2ccccc2Cl)no1`, the “proportion of mobile M. hapla J2” value with Meloidogyne hapla J2 was 0.882. In assay [1], the “proportion of mobile C. elegans dauer larvae” value is 1. The “proportion of mobile D. dipsaci” value in the assay on Ditylenchus dipsaci is 1.

As to `CC(C)c1ccc(OCc2nc(-c3ccccn3)no2)cc1`, the “proportion of mobile M. hapla J2” value with Meloidogyne hapla J2 was 1.01. Further, the “proportion of mobile C. elegans dauer larvae” value in assay [1] is 1. In addition, the “proportion of mobile D. dipsaci” value in the assay on Ditylenchus dipsaci was 1.

In the case of `O=S(=O)(CCC(F)=C(F)F)c1ncc(Cl)s1` [fluensulfone], the “proportion of mobile M. hapla J2” value with Meloidogyne hapla J2 is 0.0622 (active). Further, in assay [1], the “proportion of mobile C. elegans dauer larvae” value was 1. Further, the “proportion of mobile D. dipsaci” value with Ditylenchus dipsaci was 1.

With `Clc1cc(Br)ccc1OCc1nc(-c2ccccn2)no1`, in the assay with Meloidogyne hapla J2, the “proportion of mobile M. hapla J2” value is 1.01. For the same compound, the “proportion of mobile C. elegans dauer larvae” value in assay [1] was 1. Further, the “proportion of mobile D. dipsaci” value in the assay on Ditylenchus dipsaci was 1.

For the compound `Cc1ccc(SC(C)c2nc(-c3ccncc3)no2)cc1` (configuration not stated), in the assay with Meloidogyne hapla J2, the “proportion of mobile M. hapla J2” value was 0.861. Besides, the “proportion of mobile C. elegans dauer larvae” value in assay [1] was 0.8. In addition, the “proportion of mobile D. dipsaci” value in the assay on Ditylenchus dipsaci was 1.

As to `COc1ccccc1-c1nc(-c2ccc(Cl)cc2Cl)no1`, in the assay on Meloidogyne hapla J2, the “proportion of mobile M. hapla J2” value is 1. The “proportion of mobile C. elegans dauer larvae” value in assay [1] was 1. The “proportion of mobile D. dipsaci” value in the assay on Ditylenchus dipsaci was 1.

With `Clc1cccc(-c2nc(-c3cccnc3)no2)c1`, in the assay with Meloidogyne hapla J2, the “proportion of mobile M. hapla J2” value was 0.312 (active). In addition, in assay [1], the “proportion of mobile C. elegans dauer larvae” value was 1. In the assay with Ditylenchus dipsaci, the “proportion of mobile D. dipsaci” value is 1.

`COc1cccc(-c2noc(CSc3ccc(Cl)cc3)n2)c1`: in the assay with Meloidogyne hapla J2, the “proportion of mobile M. hapla J2” value is 1.03. Moreover, in assay [1], the “proportion of mobile C. elegans dauer larvae” value is 1. For the same compound, the “proportion of mobile D. dipsaci” value in the assay on Ditylenchus dipsaci is 1.

On to `O=C(CSc1nnc(-c2ccccc2)o1)NCc1ccccc1`, for which the “proportion of mobile M. hapla J2” value in the assay on Meloidogyne hapla J2 is 0.948. Besides, in assay [1], the “proportion of mobile C. elegans dauer larvae” value is 1. For the same compound, in the assay with Ditylenchus dipsaci, the “proportion of mobile D. dipsaci” value was 1.

Consider `Cc1ccc(OC(C)c2nc(-c3ccncc3)no2)cc1C` (configuration not stated), for which the “proportion of mobile M. hapla J2” value in the assay on Meloidogyne hapla J2 was 0.995. Besides, the “proportion of mobile C. elegans dauer larvae” value in assay [1] was 1. For the same compound, the “proportion of mobile D. dipsaci” value in the assay with Ditylenchus dipsaci was 1.

For `c1ccc2cc(-c3nc(-c4ccncc4)no3)ccc2c1`, in the assay on Meloidogyne hapla J2, the “proportion of mobile M. hapla J2” value is 0.994. Further, the “proportion of mobile C. elegans dauer larvae” value in assay [1] is 1. In addition, in the assay on Ditylenchus dipsaci, the “proportion of mobile D. dipsaci” value is 1.
